In the library only some 4% were active in any assay of this set; here they are far more common.
PAX8 inh HTS: lowers PAX8-driven luciferase in RMG-I cells | RMG-I TPO-luciferase reporter, SteadyGlo, 24 h | AID 652154 | actives 1.2% (n = 360,000) | inhibition, % at 12.6 µM;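 active = mean replicate inhibition at least 60% with every replicate also reaching 60%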;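 also: luciferase light reporting Pax8 driven TPO promoter activity; plate controls were median of neutral control wells for no effect and mitoxantrone controls for full effect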
Beta cell apopt: blocks beta cell apoptosis; INS-1E cytokine-induced death, ATP luminescence, 48 h; percent of positive-control rescue, neutral wells zero; protection from apoptosis, % (no concentration beside the values); actives 0.8% (n = 300,000);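 active = Every replicate reaches about 75%, or at least half do and their mean reaches it too, limit read from the data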;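 also: 0% = cytokine-treated negative control wells and 100% = positive control rescue; higher means more ATP so stronger rescue from cytokine killing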
Mdm2 MdmX PPI: disrupts the human Mdm2-MdmX interaction; SaOS-2 split-luciferase Mdm2/MdmX complementation, luminescence; inhibition, % at 8 µM; actives 3% (n = 330,000);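 active = inhibition of at least 50% at 8 µM in the primary screen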
Shn3 3UTR inh: inhibitors of Schnurri-3 3'UTR reporter in osteoblasts; Clone20 osteoblast Shn3 3'UTR firefly luciferase, 24 h; inhibition, % at 12.5 µM; actives 0.52% (n = 360,000);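 active = mean inhibition of at least 75% with every replicate also reaching 75%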;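 also: 0% = median of neutral control wells and 100% = pilot-screen positive control compound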
Gli-Sufu antag: antagonists of Gli-Sufu signaling | Sufu-KO-LIGHT fibroblasts, Gli luciferase reporter luminescence | AID 588413 | inhibition, % at 5 µM | actives 0.74% (n = 340,000);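 active = inhibition above about 55%, limit read from the data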;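 also: 0% = DMSO-treated cells and 100% = wells with medium but no cells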
CSC inhib: blocks cancer stem cells. cancer stem cell-like cells viability, luminescence. inhibition, % at 7.5 µM. actives 1.1% (n = 300,000); in the data active = inhibition above about 75%; tested in HMLE shEcad cells
An asterisk follows results filed as active; u = inconclusive; x = no result shown; ! = not confirmed by another sample.

SMILES	PAX8 inh HTS	Beta cell apopt	Mdm2 MdmX PPI	Shn3 3UTR inh	Gli-Sufu antag	CSC inhib
COc1ccccc1S(=O)(=O)N1C[C@H](O)COC[C@H]2O[C@@H](CC(=O)O)CC[C@@H]21	-3.7	x	x	x	x	x
N=C1S/C(=C\c2ccc(-c3cccc(Cl)c3)o2)C(=O)N1c1nccs1	19.5	71.7	x	u	87.8*	65.2
CCOC(=O)c1sc(=S)n(C)c1NC(=O)c1ccc(OC)cc1	24.3	-1.8	20.5	-7.2	5.3	-11.5
CC(C)(C)c1ccc(-c2noc(CCC(N)=O)n2)cc1	x	-3.3	23.3	17.0	75.8*	-6.5
CC(C)NC(=O)N1CC[C@@H]2[C@H]1c1cc(C#Cc3cccnc3)ccc1N(C)[C@@H]2CO	6.8	x	x	x	x	x
O=C(C[C@@H]1CC[C@H]2[C@@H](COC[C@@H](O)CN2Cc2ccccc2)O1)N[C@@H]1CCN(Cc2ccccc2)C1	2.5	x	x	x	x	x
Cc1cc(C(=O)Nc2ccc3c(c2)C(=O)N(C)[C@H]2CC[C@@H](CC(=O)NCc4ccc(-c5ccccc5)cc4)O[C@H]2CO3)no1	91.4*	x	x	x	x	x
O=C(Nc1ncc(S(=O)(=O)c2ccc([N+](=O)[O-])cc2)s1)c1cccc2ccccc12	8.9	32.3	42.1	19.1	6.4	112.1*
C[C@@H]1CN([C@H](C)CO)C(=O)c2cc(NS(=O)(=O)c3ccc(Cl)cc3)ccc2O[C@@H](C)CCCCO[C@H]1CN(C)Cc1ccc(C(F)(F)F)cc1	99.3*	x	x	x	x	x
Cc1ccc(S(=O)(=O)Nc2ccc3c(c2)C(=O)N([C@H](C)CO)C[C@H](C)[C@@H](CN(C)C(=O)Nc2c(C)noc2C)O3)cc1	1.5	x	x	x	x	x
Cc1cc2c(c(C)c1CCO[C@@H]1O[C@H](CO)[C@@H](O)[C@H](O)[C@H]1O)C(=O)[C@@H](C)[C@@H]2O	85.7*	-9.4	4.1	-26.5	-0.4	16.1
C[C@@H]1CN([C@H](C)CO)S(=O)(=O)c2ccc(C#Cc3ccccc3F)cc2O[C@H]1CN(C)C(=O)c1ccc2c(c1)OCO2	63.1*!	x	x	38.3	x	x
C[C@@H]1CN([C@@H](C)CO)C(=O)c2cc(NC(=O)NC3CCCCC3)ccc2O[C@@H](C)CCCCO[C@H]1CN(C)Cc1ccc(C(F)(F)F)cc1	78.5*	x	x	x	x	x
C[C@@H]1CN([C@@H](C)CO)C(=O)c2cc(NC(=O)Nc3cccc4ccccc34)ccc2O[C@H]1CN(C)Cc1ccncc1	-0.4	x	x	x	x	x
CS(=O)(=O)Nc1ccc2c(c1)[C@H]1C[C@H](CC(=O)NCc3ccc(-c4ccccc4)cc3)O[C@@H](CO)[C@H]1O2	13.5	x	x	x	x	x
COc1cc2c(cc1OC)CN(CCOc1ccc(Br)cc1)CC2	8.0	-6.1	-10.5	7.1	5.7	2.6
CCc1nnc(NC(=O)c2ccncc2)s1	x	-2.6	-5.6	-16.7	-1.1	-1.5
O=C1C2CC=CCC2C(=O)N1c1ccc(NCCc2ccccc2F)c([N+](=O)[O-])c1 (stereo not drawn)	-4.4	-0.1	-1.6	-3.9	-11.2	-10.1
O=C(Nc1ccc2c(c1)OCO2)c1cccc2c1C(=O)N(Cc1cccnc1)C2	-11.7	3.1	-0.7	-5.7	-12.2	-8.2
O=C(NCCc1c[nH]c2ccccc12)C(=O)c1c[nH]c2ccccc12	6.9	x	33.4	13.7	-47.3	111.8*
Cc1ccsc1/C=N\NC(=O)c1n[nH]c2c1CCC2	19.6	20.4	3.4	-4.9	-13.6	129.7*
CC[C@H](C)[C@@H](NC(=O)O[C@@H]1C(=O)c2cc(OC)ccc2O[C@H]1c1ccc(OC)c(Br)c1)C(=O)OC	x	-1.1	24.8	5.1	7.2	18.3
Cc1noc(C)c1S(=O)(=O)Nc1ccc2c(c1)CC(=O)N([C@@H](C)CO)C[C@@H](C)[C@@H](CN(C)C)O2	-19.1	x	x	x	x	x
C[C@@H]1CCCCO[C@H](CN(C)Cc2ccccc2)[C@H](C)CN([C@@H](C)CO)C(=O)c2cc(NC(=O)CCC(F)(F)F)ccc2O1	1.9	x	x	x	x	x
CO[C@H]1CN(C)C(=O)c2cc(NC(=O)c3ccccc3F)ccc2OC[C@@H](C)N(CC2CC2)C[C@@H]1C	8.1	x	x	x	x	x
O=C(C[C@@H]1C[C@H]2c3cc(NS(=O)(=O)c4ccc(F)cc4)ccc3O[C@H]2[C@@H](CO)O1)NCc1ccc(Oc2ccccc2)cc1	90.7*	x	x	x	x	x
Cc1ccc2nc(NC(=O)CCNS(=O)(=O)c3cccs3)sc2c1	x	11.7	-8.5	18.8	-23.9	-7.5
